In PubChem BioAssay one finds composite z-score and z-score data, which are given here for 17 compounds.

In assay [1] the test system is XIP peptide (Xip251-270) binding. Nature of the assay: small-molecule binders of XIP peptide, primary screen, biochemical, small-molecule microarray, fluorescence 635/667 nm, 0.1 µg/mL protein (AID 1182). To be noted: fluorescent protein binding, 635 nm, higher = more signal, called active from +8 up or from −8 down.
The test system of assay [2] is XIP peptide (Xip251-270). Nature of the assay: small-molecule binders of XIP peptide, primary screen, biochemical, small-molecule microarray, fluorescence 635/667 nm, 0.5 µg/mL protein (AID 1183). To be noted: small-molecule microarray binding, fluorescence 635 nm; higher = more signal.
Assay [3] can be described thus: Plasmodium falciparum growth inhibition, primary screen, strain 3D7, DAPI fluorescence, 100 nL (AID 1184).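 Note: parasites grown inside human red blood cells in medium with human serum.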 To be noted: P. falciparum 3D7 growth, 3 d, higher = more signal.
Assay [4] has as its target Homeobox protein Hox-A13 (Mus musculus) (UniProt Q62424). Nature of the assay: inhibitors of HoxA13-DNA binding, primary screen, biochemical, fluorescence polarization, labeled oligonucleotide (AID 1185). As to conditions: 15 min, higher = more signal, called active from +8 up or from −8 down.
A short description of assay [5]: inhibitors of hydroxyurea-induced Chk1 phosphorylation, primary screen, imaging, HeLa, phospho-Chk1 antibody, percent positive cells (AID 1186). As to conditions: hydroxyurea-induced phospho-Chk1 immunofluorescence imaging, higher = more signal.
Assay [6] is described as follows: inhibitors of hydroxyurea-induced Chk1 phosphorylation, primary screen, imaging, HeLa, phospho-Chk1 nuclear intensity (AID 1187). As to conditions: hydroxyurea-induced phospho-Chk1 immunofluorescence imaging, higher = more signal.

SMILES strings stand for the structures. Active and inactive are the calls of the source. Unless noted, the rule behind the calls is not given here.

Chain of Homeobox protein Hox-A13 (Mus musculus) (Q62424 whole entry, looked up): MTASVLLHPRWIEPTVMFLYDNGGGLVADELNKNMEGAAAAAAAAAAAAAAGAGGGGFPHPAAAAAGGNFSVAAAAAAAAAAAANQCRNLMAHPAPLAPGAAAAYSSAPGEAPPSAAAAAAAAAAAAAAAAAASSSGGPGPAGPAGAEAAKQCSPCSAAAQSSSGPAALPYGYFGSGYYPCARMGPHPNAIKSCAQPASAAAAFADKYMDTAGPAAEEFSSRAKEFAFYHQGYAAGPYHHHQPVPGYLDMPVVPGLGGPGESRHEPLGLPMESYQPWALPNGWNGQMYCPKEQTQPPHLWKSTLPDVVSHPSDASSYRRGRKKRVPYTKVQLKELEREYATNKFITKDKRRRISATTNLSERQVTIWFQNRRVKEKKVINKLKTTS

On to `CCCC[C@H]1OB(O)C[C@H]2C1=C(COC)Cn1c(=O)n(-c3ccccc3)c(=O)n12`, for which the composite z-score is 0.81 (inactive) in assay [1] and -0.305 in assay [2]. For the same compound, the z-score in assay [3] was -1.29; in assay [4], -2.41 (inactive); in assay [5] it was -0.503 (inactive); in assay [6] it was -0.639 (inactive).

In the case of `CCOC(=O)C[C@H]1[C@H](OC(=O)c2ccc(C(=O)c3ccccc3)cc2)[C@@H](NC(=O)c2ccccc2)c2cc(OCCCO)ccc2N1C(=O)Cc1ccc(OC)cc1`, the composite z-score is -0.0614 (inactive) in assay [1] and 0.511 in assay [2]. The z-score in assay [3] was 0.4; in assay [4] it was -1.99 (inactive); in assay [5], 0.119 (inactive); in assay [6] it was 0.134 (inactive).

With `COC(=O)C(CC#Cc1ccc2c(c1)[C@]1(C(=O)N2)[C@H](c2ccc(OCCO)cc2)N2[C@H](c3ccccc3)[C@H](c3ccccc3)OC(=O)[C@H]2[C@@H]1C(=O)Nc1nc2ccccc2s1)C(=O)OC`, the composite z-score in assay [1] is 0.081 (inactive); in assay [2] it was 0.54. For the same compound, the z-score in assay [3] was -1.79; in assay [4], 0.63 (inactive); in assay [5], -0.378 (inactive); in assay [6] it was -0.763 (inactive).

`CCCCN1CC=CC23O[C@@H]4C=CCCOC(=O)C4[C@H]2C(=O)N(CCCCCCO)[C@@H]3C1=O` (some centres not stated): the composite z-score in assay [1] is 0.249 (inactive); in assay [2], 0.847. Further, the z-score in assay [3] was -0.35; in assay [4], -4.29 (inactive); in assay [5], 0.809 (inactive); in assay [6] it was 0.79 (inactive).

Take `CCC(CC)C(O)C1C=CC2C(=O)NC(=O)C2N1Nc1ccc(Cl)cc1Cl` (configuration not stated): the composite z-score was 0.625 (inactive) in assay [1] and 0.587 in assay [2]. The z-score in assay [3] is -0.225; in assay [4], -4.8 (inactive); in assay [5] it was 0.724 (inactive); in assay [6] it was 0.786 (inactive).

Regarding `COc1cccc(-c2cccc(=O)o2)c1`, the composite z-score is -0.256 (inactive) in assay [1] and 0.688 in assay [2]. Moreover, the z-score in assay [3] was 0.0459; in assay [4] it was -2.09 (inactive); in assay [5] it was 0.317 (inactive); in assay [6], -0.169 (inactive).

Turning to `C[C@H]1C2[C@H](Cc3ccccc3)NC(=O)[C@]23C(=O)N[C@H](Cc2ccccc2)C(=O)N2CCC[C@H]2C(=O)NC/C=C\C/C=C/C3[C@@H]2O[C@]12C` (some centres not stated), the values for the composite z-score in assay [1] and in assay [2] were 0.297 (inactive) and 0.192, respectively. In addition, the z-score in assay [3] was -0.227; in assay [4], -6.27 (inactive); in assay [5] it was -0.291 (inactive); in assay [6], -0.104 (inactive).

As for `C=C(CCCC)/C(=C/C[C@H](OC(=O)c1ccncc1)c1ccccc1OCCO)c1cnc2ccccc2c1`, the values for the composite z-score in assay [1] and in assay [2] were 0.8 (inactive) and 0.575, respectively. For the same compound, the z-score in assay [3] was -2.96; in assay [4] it was -4.41 (inactive); in assay [5], 0.618 (inactive); in assay [6], 0.783 (inactive).

Regarding `COC(=O)[C@@]1(Cc2ccc(OC)cc2)[C@@H]2C(=CC(=O)[C@H]2CC(=O)C(=O)N2CCCC2)CN1C(=O)c1ccccc1`, the composite z-score in assay [1] is -0.406 (inactive); in assay [2] it was 0.161. Besides, the z-score in assay [3] was -0.918; in assay [4], -2.39 (inactive); in assay [5], -0.0101 (inactive); in assay [6], -0.277 (inactive).

`C=CCN1C(=O)[C@@]2(Cc3ccccc31)N=C(c1ccc(OCCCO)cc1)O[C@H]2c1ccccc1`: the composite z-score is 0.619 (inactive) in assay [1] and 0.801 in assay [2]. Also, the z-score is -1.16 in assay [3], -4.35 (inactive) in assay [4], -0.456 (inactive) in assay [5] and -0.416 (inactive) in assay [6].

On to `COCCOC(=O)N1C(=O)[C@@]2(c3cc(C#CCCO)ccc31)[C@H](C(N)=O)[C@H]1C(=O)O[C@H](c3ccccc3)[C@H](c3ccccc3)N1[C@@H]2c1ccc(O)cc1`, for which the composite z-score in assay [1] is -0.13 (inactive); in assay [2], -0.452. Further, the z-score is 2.08 in assay [3], -4.08 (inactive) in assay [4], 0.0513 (inactive) in assay [5] and -0.0312 (inactive) in assay [6].

As to `CC1(C)C2C=C(C(O)C3C=CC4C(=O)NC(=O)C4N3Nc3ccc(Cl)cc3Cl)C[C@@H]1C2` (some centres not stated), the composite z-score in assay [1] was 1.15 (inactive); in assay [2], 0.231. In addition, the z-score in assay [3] is 0.665; in assay [4] it was -4.45 (inactive); in assay [5], 0.955 (inactive); in assay [6], 0.327 (inactive).

For the compound `COc1ccc(/C=C/C=O)cc1`, the figures for the composite z-score in assay [1] and in assay [2] were -0.338 (inactive) and 0.185, respectively. Moreover, the z-score in assay [3] is 1.01; in assay [4], 0.0055 (inactive); in assay [5] it was 0.0257 (inactive); in assay [6], 0.0335 (inactive).

As for `O=C1C2C=CC(C(O)c3cc(C(F)(F)F)cc(C(F)(F)F)c3)N(n3cnnc3)C2C(=O)N1Cc1ccccc1` (configuration not stated), the composite z-score in assay [1] is -0.0242 (inactive); in assay [2], 0.662. Further, the z-score in assay [3] was -1.06; in assay [4], -2.95 (inactive); in assay [5], 0.506 (inactive); in assay [6], 0.135 (inactive).

In the case of `COC(=O)[C@@]1(Cc2ccccc2)[C@H]2c3cc(C(=O)N4CCCC4)n(Cc4ccc(S(C)(=O)=O)cc4)c3C[C@H]2CN1C(=O)c1ccccc1`, the figures for the composite z-score in assay [1] and in assay [2] were 0.478 (inactive) and 0.215, respectively. Moreover, the z-score in assay [3] was -1.5; in assay [4], -4.67 (inactive); in assay [5], 0.267 (inactive); in assay [6], -0.364 (inactive).

`COc1ccccc1CN1C(=O)c2ccccc2[C@@H](C(=O)NC2CC2)[C@@H]1c1ccc(CO)cc1`: the results for the composite z-score in assay [1] and in assay [2] were 0.98 (inactive) and 0.835, respectively. The z-score in assay [3] was -1.79; in assay [4], -2.46 (inactive); in assay [5] it was 0.0151 (inactive); in assay [6], 0.351 (inactive).

In the case of `CC(C)[Si](C#Cc1ccc(Oc2ccccc2)cc1)(O[Si](C#Cc1ccc(Oc2ccccc2)cc1)(C(C)C)C(C)C)C(C)C`, the composite z-score in assay [1] is 0.467 (inactive); in assay [2], -0.0968. The z-score in assay [3] was -1.37; in assay [4] it was -2.37 (inactive); in assay [5], -1.01 (inactive); in assay [6] it was -0.556 (inactive).
